Experiment: small-molecule microarray binders of probe aXIP, primary screen, biochemical, NeuroSMM set, 635/667 nm fluorescence (AID 1119);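 also: probe is the protein aXip251-270 applied at 1 µg/mL to compound-printed slides; binding of probe to printed compounds measured as 667 nm fluorescence plus signal to noise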
Details: higher = more signal, called active from +8 up or from −8 down

Composite Z-score, inactive:
CN1C(=O)C2C=CC(C(O)c3ccc(F)cc3)N(N(c3ccccc3)c3ccccc3)C2C1=O (stereo not given) 2.43
Cc1ccc(S[C@]2(C(=O)O)CC(=O)N(Cc3ccccc3C(F)(F)F)[C@@H]2c2ccc(CO)cc2I)cc1 0.286
C[N+](C)(C)CCCC[C@@H]1NC(=O)[C@@H]2C[C@H](C(=O)NCCCCCN)[C@H](c3ccc(O)cc3)N2C1=O 1.01
COCCOC(=O)N1C(=O)[C@@]2(c3cc(C#CCCO)ccc31)[C@H](c1ccc(O)cc1)N1[C@H](c3ccccc3)[C@H](c3ccccc3)OC(=O)[C@H]1[C@@H]2C(=O)N1CCN(c2ncccn2)CC1 0.982
O=C(CS)NCCCCCNC(=O)[C@@H]1C[C@@H]2C(=O)NCC(=O)N2[C@@H]1c1ccc(O)cc1 2
O=C1C2C=CC(C(O)C=Cc3ccc([N+](=O)[O-])cc3)N(n3cnnc3)C2C(=O)N1Cc1ccccc1 (stereo not given) 0.263
C=C(/C(=C/C[C@H](OC(=O)c1ccncc1)c1ccc(OCCO)cc1)c1cc(C(=O)OC)ccc1OC)C(C)C -0.0856
CN(C)CCCC[C@@H]1NC(=O)[C@H]2C[C@@H](C(=O)NCCCCCN)[C@@H](c3cccc(OCCO)c3)N2C1=O 0.522
CCCNC(=O)[C@@H]1c2ccccc2C(=O)N(Cc2ccccc2OC)[C@H]1c1ccc(CO)cc1 -0.228
Cc1ccc(S[C@]2(C(=O)O)CC(=O)N(C(C)C)[C@@H]2c2ccc(CO)cc2)cc1 0.264
COCCCNC(=O)[C@@]1(CCS(=O)(=O)c2ccccc2)N=C(c2ccc(OCCCO)cc2)O[C@H]1c1ccccc1N=[N+]=[N-] 0.164
C=CC[C@@]1(C(=O)N2CCCCC2)N=C(c2ccc(OCCCO)cc2)O[C@@H]1c1ccccc1CN=[N+]=[N-] -0.166
C#CCN1[C@@H](Cc2ccc(O)cc2)C(=O)O[C@H](Cc2ccccc2)[C@@H]1/C=C/C1CC1 0.228
OCC1C=C(/C=C/c2ccccc2)CN1Cc1ccccc1Br (stereo not given) 0.466
COc1ccc(C(=O)Nc2ccc(CN3C(=O)[C@]4(O[C@H](CC(=O)N5CCC[C@H]5CO)[C@@H]([Si](C)(C)c5ccc(OC)cc5)[C@@H]4C)c4ccccc43)cc2)cc1 0.0524
CO[C@H]1O[C@H](CO)[C@@H](OC(=O)Nc2ccccc2-c2ccccc2)[C@H](OC(=O)Nc2ccccc2-c2ccccc2)[C@@H]1OC(=O)Nc1ccccc1-c1ccccc1 0.523
O=C1C[C@@](C(=O)NCc2ccccc2)(c2ccc([N+](=O)[O-])cc2)[C@@H](c2ccc(CO)cc2)N1CC12CC3CC(CC(C3)C1)C2 -0.36
C=C(CCCC)/C(=C/C[C@H](OC(C)=O)c1ccc(OCCO)cc1)c1cnc2ccccc2c1 0.0474
COC(=O)[C@]1(Cc2ccccc2)N=C(c2ccc(OCCCO)cc2)O[C@@H]1c1ccccc1N=[N+]=[N-] -0.181
COC(=O)C(CC#Cc1ccc2c(c1)[C@]1(C(=O)N2)[C@H](c2ccc(O)cc2)N2[C@H](c3ccccc3)[C@H](c3ccccc3)OC(=O)[C@H]2[C@@H]1C(=O)N1CCN(c2ncccn2)CC1)C(=O)OC 0.471
CO[C@H]1O[C@H](CO)[C@@H](OC(=O)Nc2ccc(Br)cc2)[C@@H]2OC(=O)[C@H](Cc3cccc(Br)c3)C/C=C/C[C@@H](Cc3cccc(Br)c3)C(=O)O[C@@H]12 0.106
COCCOC(=O)N1C(=O)[C@@]2(c3cc(C#CC4(O)CCCCCC4)ccc31)[C@H](c1ccccc1OCCO)N1[C@H](c3ccccc3)[C@H](c3ccccc3)OC(=O)[C@H]1[C@@H]2C(=O)N1CCc2cc(OC)c(OC)cc2C1 0.758
[N-]=[N+]=NCc1ccccc1[C@H]1OC(c2ccc(OCCCO)cc2)=N[C@@]1(Cc1ccccc1)C(=O)N1CCCCC1 -0.34
COCCOC(=O)N1C(=O)[C@@]2(c3cc(C#CC4=CCCCC4)ccc31)[C@H](c1ccc(OCCO)cc1)N1[C@H](c3ccccc3)[C@H](c3ccccc3)OC(=O)[C@H]1[C@@H]2C(=O)N1CCc2cc(OC)c(OC)cc2C1 0.111
COCC(=C=CC[C@H](O)c1cccc(OCCO)c1)CCO -0.0662

— PubChem BioAssay
